# Laboratory results taken from publication PMC5540273 (PLoS ONE, 2017).
# Tests used:
# Settings in all cases: concentration: 1 μM, replicates: in singlicate; n = 1
# [1] = system: FLT3-autoinhibited
# [2] = system: FLT3
# [3] = system: FLT4
# [4] = system: FRK
# [5] = system: FYN
# [6] = system: GAK
# [7] = system: T1, GCN2(Kin.Dom.2,S808G)
# T1 construct: gene EIF2AK4
# [8] = system: GRK1
# [9] = system: T2, GRK2
# T2 construct: gene ADRBK1
# [10] = system: T3, GRK3
# T3 construct: gene ADRBK2
# [11] = system: GRK4
# [12] = system: GRK7
# [13] = system: GSK3A
# [14] = system: GSK3B
# [15] = system: T4, HASPIN
# T4 construct: gene GSG2
# [16] = system: HCK
# [17] = system: HIPK1
# [18] = system: HIPK2
# [19] = system: HIPK3
# [20] = system: HIPK4
# 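Note: KINOMEscan kinase panel screen.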
smiles,measurement,setting,value
Fc1ccc(-c2ncn(CCCN3CCOCC3)c2-c2ccccn2)cc1 [SB-211742],%Inh,[1],0%
same,%Inh,[2],20%
same,%Inh,[3],0%
same,%Inh,[4],6%
same,%Inh,[5],0%
same,%Inh,[6],6%
same,%Inh,[7],0%
same,%Inh,[8],0%
same,%Inh,[9],2%
same,%Inh,[10],0%
same,%Inh,[11],0%
same,%Inh,[12],0%
same,%Inh,[13],0%
same,%Inh,[14],0%
same,%Inh,[15],0%
same,%Inh,[16],6%
same,%Inh,[17],38%
same,%Inh,[18],0%
same,%Inh,[19],0%
same,%Inh,[20],26%
O=c1cc(N2CCOCC2)nc2n(Cc3cccc(F)c3)ccn12 [GSK2297430],%Inh,[1],0%
same,%Inh,[2],24%
same,%Inh,[3],9%
same,%Inh,[4],8%
same,%Inh,[5],1%
same,%Inh,[6],14%
same,%Inh,[7],0%
same,%Inh,[8],0%
same,%Inh,[9],0%
same,%Inh,[10],0%
same,%Inh,[11],1%
same,%Inh,[12],0%
same,%Inh,[13],0%
same,%Inh,[14],11%
same,%Inh,[15],4%
same,%Inh,[16],0%
same,%Inh,[17],0%
same,%Inh,[18],0%
same,%Inh,[19],9%
same,%Inh,[20],0%
CC(=O)Nc1ccc(COc2ccc(Nc3ccnc4cc(-c5ccccn5)ccc34)cc2)cc1.Cl [GW440148],%Inh,[1],38%
same,%Inh,[2],98%
same,%Inh,[3],99.9%
same,%Inh,[4],0%
same,%Inh,[5],47%
same,%Inh,[6],8%
same,%Inh,[7],0%
same,%Inh,[8],0%
same,%Inh,[9],0%
same,%Inh,[10],17%
same,%Inh,[11],0%
same,%Inh,[12],0%
same,%Inh,[13],34%
same,%Inh,[14],12%
same,%Inh,[15],13%
same,%Inh,[16],52%
same,%Inh,[17],0%
same,%Inh,[18],0%
same,%Inh,[19],12%
same,%Inh,[20],7%
O=C(NCCCN1CCOCC1)c1cccc(Nc2nccc(Nc3ccc(Oc4ccccc4)cc3)n2)c1 [GW663929],%Inh,[1],33%
same,%Inh,[2],90.7%
same,%Inh,[3],4%
same,%Inh,[4],48%
same,%Inh,[5],93.5%
same,%Inh,[6],33%
same,%Inh,[7],36%
same,%Inh,[8],8%
same,%Inh,[9],0%
same,%Inh,[10],20%
same,%Inh,[11],0%
same,%Inh,[12],0%
same,%Inh,[13],21%
same,%Inh,[14],0%
same,%Inh,[15],0%
same,%Inh,[16],96.9%
same,%Inh,[17],14%
same,%Inh,[18],0%
same,%Inh,[19],0%
same,%Inh,[20],5%
COc1ccc(CNC(=O)NC2CCN(c3ccnc(Nc4ccc(OC)cc4)n3)C2)cc1 (centres unmarked) [GSK1379727],%Inh,[1],0%
same,%Inh,[2],7%
same,%Inh,[3],0%
same,%Inh,[4],0%
same,%Inh,[5],38%
same,%Inh,[6],0%
same,%Inh,[7],11%
same,%Inh,[8],0%
same,%Inh,[9],0%
same,%Inh,[10],48%
same,%Inh,[11],4%
same,%Inh,[12],0%
same,%Inh,[13],0%
same,%Inh,[14],0%
same,%Inh,[15],19%
same,%Inh,[16],0%
same,%Inh,[17],0%
same,%Inh,[18],40%
same,%Inh,[19],23%
same,%Inh,[20],0%
O=C1Cc2cc(Nc3nc(NCc4cccc(S(=O)(=O)C(F)(F)F)c4)ncc3C(F)(F)F)ccc2N1,%Inh,[1],0%
same,%Inh,[2],0%
same,%Inh,[3],0%
same,%Inh,[4],0%
same,%Inh,[5],0%
same,%Inh,[6],8%
same,%Inh,[7],28%
same,%Inh,[8],0%
same,%Inh,[9],30%
same,%Inh,[10],22%
same,%Inh,[11],8%
same,%Inh,[12],0%
same,%Inh,[13],47%
same,%Inh,[14],0%
same,%Inh,[15],8%
same,%Inh,[16],21%
same,%Inh,[17],0%
same,%Inh,[18],7%
same,%Inh,[19],0%
same,%Inh,[20],0%
CNc1ncnc2[nH]ncc12 [SKF-18355],%Inh,[1],0%
same,%Inh,[2],0%
same,%Inh,[3],0%
same,%Inh,[4],0%
same,%Inh,[5],0%
same,%Inh,[6],0%
same,%Inh,[7],0%
same,%Inh,[8],29%
same,%Inh,[9],0%
same,%Inh,[10],0%
same,%Inh,[11],4%
same,%Inh,[12],0%
same,%Inh,[13],0%
same,%Inh,[14],25%
same,%Inh,[15],44%
same,%Inh,[16],16%
same,%Inh,[17],42%
same,%Inh,[18],0%
same,%Inh,[19],12%
same,%Inh,[20],0%
Cn1cc(-c2ccc3c(c2)CCN3C(=O)Cc2ccccc2Cl)c2c(N)ncnc21 [GSK2608885],%Inh,[1],20%
same,%Inh,[2],99.3%
same,%Inh,[3],99.8%
same,%Inh,[4],97.9%
same,%Inh,[5],97.1%
same,%Inh,[6],33%
same,%Inh,[7],81%
same,%Inh,[8],0%
same,%Inh,[9],0%
same,%Inh,[10],0%
same,%Inh,[11],0%
same,%Inh,[12],0%
same,%Inh,[13],0%
same,%Inh,[14],9%
same,%Inh,[15],0%
same,%Inh,[16],99.4%
same,%Inh,[17],0%
same,%Inh,[18],0%
same,%Inh,[19],14%
same,%Inh,[20],36%
COc1ccc(Nc2nccc(N3CCC(NC(=O)Nc4cc(C)ccc4C)C3)n2)cc1 (centres unmarked) [GSK1379741],%Inh,[1],0%
same,%Inh,[2],0%
same,%Inh,[3],1%
same,%Inh,[4],0%
same,%Inh,[5],2%
same,%Inh,[6],9%
same,%Inh,[7],0%
same,%Inh,[8],0%
same,%Inh,[9],0%
same,%Inh,[10],0%
same,%Inh,[11],0%
same,%Inh,[12],0%
same,%Inh,[13],0%
same,%Inh,[14],18%
same,%Inh,[15],0%
same,%Inh,[16],0%
same,%Inh,[17],0%
same,%Inh,[18],0%
same,%Inh,[19],16%
same,%Inh,[20],0%
CC(C)Oc1ccc2c(-c3ccnc(Nc4ccc(N5CCN(C)CC5)cc4)n3)cnn2n1 [GW696155],%Inh,[1],70%
same,%Inh,[2],98.3%
same,%Inh,[3],30%
same,%Inh,[4],41%
same,%Inh,[5],53%
same,%Inh,[6],96.3%
same,%Inh,[7],100%
same,%Inh,[8],5%
same,%Inh,[9],0%
same,%Inh,[10],48%
same,%Inh,[11],84%
same,%Inh,[12],0%
same,%Inh,[13],0%
same,%Inh,[14],6%
same,%Inh,[15],70%
same,%Inh,[16],0%
same,%Inh,[17],97.2%
same,%Inh,[18],98.7%
same,%Inh,[19],98.5%
same,%Inh,[20],83%
